# Assay results taken from the supplement of paper PMC6522484.
# ± gives the standard deviation of the averaged measurements.
# Tests used:
# DLD1 [1] = experiment: cell viability (CellTiter-Glo) relative to plate median (fraction of plate median); higher = more viable cells; conditions: 5 µM; treatment time 24 h; reporter: 7TFP
# Outline: (§1)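 Library compounds were added at a final concentration of 5 µM for 24 h to colorectal cancer cells stably transduced with a lentiviral TCF/Wnt firefly luciferase reporter. Reported values are firefly luciferase or CellTiterGlo luminescence, normalised per well to the plate median. Each value averages two independent replicates.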
# HCT116 = experiment: as above; conditions: 5 µM; treatment time 24 h; reporter: TCF4/Wnt
# Outline: as §1
# SW480 [2] = experiment: as above; conditions: 5 µM; treatment time 24 h; reporter: 7TFP
# Outline: as §1
# DLD1 [3] = experiment: TCF/Wnt firefly luciferase reporter signal relative to plate median (fraction of plate median); higher = higher Wnt reporter signal; conditions: 5 µM; treatment time 24 h; reporter: 7TFP
# Outline: as §1
# SW480 [4] = experiment: as above; conditions: 5 µM; treatment time 24 h; reporter: 7TFP
# Outline: as §1
SMILES,cell viability (DLD1 [1]),cell viability (HCT116),cell viability (SW480 [2]),TCF/Wnt firefly luciferase reporter signal (DLD1 [3]),TCF/Wnt firefly luciferase reporter signal (SW480 [4])
NNCCc1ccccc1,0.995 ± 0.11,0.943 ± 0.069,0.98 ± 0.042,1.26 ± 0.2,1.22 ± 0.014
CC(=O)c1oc(C)c2c1C(=O)c1cccc(O)c1C2=O [Bhimamycin B],0.955 ± 0.019,1.01 ± 0.015,0.9505 ± 0.00071,1.02 ± 0.035,1.1 ± 0.028
Cc1cc(C(C)(C)C)c(O)c(C)c1CC1=NCCN1,0.977 ± 0.047,0.895 ± 0.016,0.972 ± 0.035,1.15 ± 0.13,1.065 ± 0.0071
CC1=C(C(=O)O)N2C(=O)[C@@H](NC(=O)[C@H](N)C3=CCC=CC3)[C@H]2SC1,0.978 ± 0.073,0.958 ± 0.018,0.948 ± 0.021,1.01 ± 0.09,1.02 ± 0.021
O=c1c(-c2ccc(O)cc2)coc2cc(O)ccc12,1.01,0.9665 ± 0.0021,0.902 ± 0.0042,0.978 ± 0.059,0.971 ± 0.025
COc1c(N2CCNC(C)C2)c(F)cc2c(=O)c(C(=O)O)cn(C3CC3)c12 (stereo not given),0.925 ± 0.18,0.911 ± 0.082,0.966 ± 0.048,0.933 ± 0.081,0.906 ± 0.041
N#CN=C(NCCCCCCOc1ccc(Cl)cc1)Nc1ccncc1,0.954 ± 0.021,1.01 ± 0.03,0.87 ± 0.046,1.15 ± 0.057,1.14 ± 0.21
Cc1c(C(=O)O)c(O)cc2c1C(=O)c1c(O)c([C@@H]3O[C@H](CO)[C@@H](O)[C@H](O)[C@H]3O)c(O)c(O)c1C2=O,0.97 ± 0.032,1.01 ± 0.089,0.9855 ± 0.0078,1.08 ± 0.17,1.07 ± 0.14
CC(=O)O[C@H]1C[C@@]2(C)[C@H](c3ccoc3)OC(=O)[C@H]3O[C@]32[C@@]2(C)C1[C@]1(C)C(C[C@H]2OC(C)=O)C(C)(C)[C@H](OC(C)=O)C[C@@H]1OC(C)=O (stereo partly drawn) [11alpha-ACETOXYKHIVORIN],0.973 ± 0.014,0.895 ± 0.088,0.941 ± 0.013,1 ± 0.14,1.05 ± 0.11
NC(=O)C(c1ccccc1)(c1ccccc1)[C@@H]1CCN(CCc2ccc3c(c2)CCO3)C1,0.873 ± 0.067,0.983 ± 0.0042,0.947 ± 0.03,1.03 ± 0.094,1.005 ± 0.0071
